Source: PubChem (several laboratories)
Mtb betalactam: beta-lactam sensitization of Mtb H37Rv. M. tuberculosis H37Rv growth with meropenem, percent inhibition. inhibition, % at 25 µM. 330,000 tested, 0.27% active; call rule not given here;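 further: growth measured after seven days incubation then overnight dye step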
DUSP3 inh: inhibitors of human VHR1 phosphatase (DUSP3); P51452; recombinant VHR phosphatase, pNPP absorbance; inhibition, % at 13.3 µM; 290,000 tested, 0.52% active; AID 1654; in the data active means inhibition above about 50%
Target sequence (P51452 whole entry, looked up): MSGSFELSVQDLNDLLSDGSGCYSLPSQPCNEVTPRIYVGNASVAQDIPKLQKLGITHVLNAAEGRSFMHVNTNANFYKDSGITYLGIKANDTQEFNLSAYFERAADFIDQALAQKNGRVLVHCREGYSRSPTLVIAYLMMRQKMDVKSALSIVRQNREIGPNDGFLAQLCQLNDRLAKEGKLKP
Mtb hypoxia inh: inhibitors of hypoxia-regulated fluorescent reporter in Mycobacterium tuberculosis; fluorescence inhibition, % (no concentration beside the values); M. tuberculosis hypoxia-regulated fluorescent reporter, fluorescence; 300,000 tested, 0.1% active; in the data active means fluorescence inhibition mostly above about 23%, no sharp cut-off; inactive means mostly below about 17%
GDH-TPI inh: GDH-TPI coupled enzyme inhibition counter-screen | AID 588335 | GDH-TPI coupled enzyme counterscreen, NADH absorbance | 360,000 tested, 1.2% active | inhibition, % at 4.8 µM; in the data active means inhibition above about 30%
Mtb FBA inh: Mtb fructose-bisphosphate aldolase inhibition. 360,000 tested, 2.3% active. purified M. tuberculosis FBA, fluorescence read-out. P9WQA3. inhibition, % at 1 µM. AID 588726; in the data active means inhibition above about 27%
Numbers stand for hits; n = inactive; x = not tested or not shown; + = active, no number. A selection: hits, their analogues and other compounds. The true share with any hit is near 3.6%.

SMILES	Mtb betalactam	DUSP3 inh	Mtb hypoxia inh	GDH-TPI inh	Mtb FBA inh
COc1cccc(CC(=O)NC2CCCN(Cc3ccccc3F)C2)c1 (stereo unspecified)	n	n	n	n	n
O=c1cc(CN2CCN(C/C=C/c3ccccc3)CC2)c2cc(O)c(-c3ccccc3)cc2o1	n	n	n	n	n
COCCn1c(=NC(=O)CSC(C)=O)sc2cc(OC)ccc21	n	n	n	n	n
O=C(Cc1c(F)cccc1Cl)NN=Cc1cccnc1	x	x	n	x	x
COc1ccc(-c2nnc(Nc3nc4c(OC)cccc4s3)o2)c(OC)c1	n	n	n	69	60
N#Cc1c(N)nc2c(c1-c1cccs1)CCCC2	n	n	n	n	n
N#C/C(=C(/O)CN1CCOCC1)c1nc2ccccc2s1	n	n	x	39	n
CC(C)CC(NC(=O)OC(C)(C)C)C(=O)NC(CO)C(O)C1CC1C(=O)NC1CCCCC1 (stereo unspecified)	x	x	n	x	x
C=CCn1cc(C=NNC(=O)c2cc3c(ccc4ccccc43)o2)c2ccccc21	x	x	n	x	x
O=C(CSc1ccc(Cl)cc1)NN=Cc1cccnc1	x	x	n	x	x
Nc1nc(SCC(=O)N2N=C3/C(=C\c4ccco4)CCCC3C2c2ccco2)n[nH]1 (stereo unspecified)	x	x	n	33	n
Cc1[nH]nc2c1C(c1ccc(N(C)C)cc1)C1=C(CC(C)(C)CC1=O)N2 (stereo unspecified)	n	n	n	n	n
C/C(=N\NP(=S)(c1ccccc1)c1ccccc1)c1ccc(O)cc1O	n	n	x	32	n
COc1ccccc1-n1c(C)cc(SC)c(C(C)=O)c1=S	n	52	x	n	n
O=C1C=C(c2cc3ccccc3s2)CC(c2ccc(F)cc2)C1 (stereo unspecified)	x	x	n	x	x
COc1cc([N+](=O)[O-])cc(C=NN(CCC#N)C(C)=O)c1O	x	x	n	x	x
COc1ccccc1/C=C/C=N/NC(=O)c1cc(-c2ccc(C)o2)[nH]n1	n	n	x	44	n
COc1ccc(-n2c(/C=C/c3ccc(O)cc3)nc3ccccc3c2=O)cc1	n	n	n	57	n
C1=C(c2ccccc2)Nc2nnnn2C1	n	n	x	n	87
CCc1cc(=O)oc2cc(C)cc(OCC(=O)NCCCN3CCOCC3)c12	n	n	n	n	116
CC1S/C(=N/N=C/c2ccco2)N(Cc2ccc(F)cc2)C1=O (stereo unspecified)	n	n	x	n	n
Cc1ccc(OCC(=O)N/N=C/C=C/c2ccco2)c(Br)c1	x	n	x	34	n
CNC(=S)N(CCO)Cc1cc2cc3c(cc2[nH]c1=O)OCO3	n	x	n	n	33.0
Cc1c(C(=O)c2ccc(Cl)c(Cl)c2)cnc2cc3c(cc12)OCO3	n	54	n	n	n
CCOC(=O)c1ccc(-n2c(CN3CCC(O)CC3)nc3ccc([N+](=O)[O-])cc3c2=O)cc1	n	n	n	45	n
SMILES	Mtb betalactam	DUSP3 inh	Mtb hypoxia inh	GDH-TPI inh	Mtb FBA inh
O=C(O)/C=C/C(=O)c1ccc2c(c1)CCc1ccccc1-2	n	x	x	32	n
Clc1ccc2nc3ccccn3c2c1	n	n	n	n	178
COc1ccccc1CNC(=O)CSc1nnc2c(n1)[nH]c1ccc(F)cc12	n	n	n	n	n
C=CCN1CC[C@@]2(C)c3cc(O)ccc3CC1C2C (stereo partly specified)	x	x	n	x	x
Cc1ccsc1/C=N/NC(=O)c1ccco1	n	n	x	33	n
Cn1nc(NC(=O)C(F)(F)F)c2ncc(-c3ccccc3)nc21	x	x	x	32	n
O=c1[nH]c(=S)c2c(n1-c1ccccc1)CCC2	n	n	n	35.3	n
CSc1ccc(/C=N/NC(=O)c2ccc3nc[nH]c3c2)cc1	x	x	x	48	n
CCN(CC)c1ccc(O)c(C=Nc2ccc(C)c(C)c2)c1	n	n	n	n	n
Nc1nnc(CC(=O)N/N=C\c2ccc(-c3cccc(Cl)c3)o2)s1	n	n	x	33	n
Cc1nn(C)cc1/C=C/C(=O)c1cccs1	n	n	n	n	n
Cc1ccc(S(=O)(=O)c2cc3c(=O)n4ccccc4nc3n(C)c2=N)cc1C	n	n	n	n	n
